Many of the other results were omitted from the sample, so hits are more common in it than they were.
ERK EGF block: inhibitors of EGF-stimulated ERK signaling pathway; HEK293-V1b, EGF-stimulated phospho-ERK AlphaScreen; 0.41% of 130,000 active; Potency, µM (top dose mostly 11.5 µM), most hits filed as inhibitors; further: nearly all actives have a fitted effect of over 55% in size
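EGF-stimulated (25 nM, 5 min) phospho-ERK in HEK293 cells stably expressing V1b, cells pretreated 30 min with compound at 37C. Homogeneous AlphaScreen read on lysates.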
NPSR antagonist: neuropeptide S receptor (human) antagonism, cAMP. Q6W5P4. CHO-NPSR cells, cAMP TR-FRET, antagonist mode. Potency, µM (highest dose often 38.3 µM), most hits filed as inhibitors. 1% of 220,000 active. AID 1461; further: nearly all actives have a fitted effect of over 50% in size
Target sequence (Q6W5P4 whole entry, looked up): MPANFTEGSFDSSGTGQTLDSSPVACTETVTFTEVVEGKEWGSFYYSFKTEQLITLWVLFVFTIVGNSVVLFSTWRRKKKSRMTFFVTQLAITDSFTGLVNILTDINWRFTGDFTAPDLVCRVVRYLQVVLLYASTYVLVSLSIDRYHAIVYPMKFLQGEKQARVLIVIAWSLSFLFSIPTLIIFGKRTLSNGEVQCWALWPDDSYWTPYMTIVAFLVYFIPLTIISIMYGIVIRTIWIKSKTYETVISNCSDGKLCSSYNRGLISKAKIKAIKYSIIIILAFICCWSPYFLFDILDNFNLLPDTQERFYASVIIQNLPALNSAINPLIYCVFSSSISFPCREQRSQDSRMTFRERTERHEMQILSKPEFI
Each line names hits and unclear results; the compound was inactive in the other large screens. The call rests on the fitted dose curve; in most records, active means well fitted curve in the direction sought with a large enough effect; inconclusive means small, poorly fitted or top-dose-only effect, or another doubt; inactive means no such curve, though single readings can be large; an effect the other way counts as inactive or inconclusive.

CCOc1ccc(-c2c(C)n(-c3ccc(OCC)cc3)c3[n+]2CCCCC3)cc1	ERK EGF block inconclusive
Cc1cc(SCc2sc(-c3ccc(C(F)(F)F)c(F)c3)nc2C)ccc1OCC(=O)O	none (no result: NPSR antagonist)
CCCc1cc2c(n1Cc1cccc(Cl)c1)C(C)C1CN(C(=O)c3ccccc3)C(C)(C(=O)OC)C21 (stereo unspecified)	none (no result: NPSR antagonist)
N[C@H](CCP(=O)(O)O)C(=O)O	none (no result: NPSR antagonist)
Cc1ccccc1N1C(=O)NC(=O)/C(=C/c2ccc(N3CCOCC3)o2)C1=O	none
Cn1ncnc2c(=O)n(C)c(=O)nc1-2	NPSR antagonist 1µM (no result: ERK EGF block)
C[C@@]12CCC(=O)C[C@@H]1CC[C@@H]1[C@@H]2CC[C@]2(C)C(=O)CC[C@@H]12	none (no result: NPSR antagonist)
CC1(C)C2C[C@@H](O)[C@]3(C)C(CC[C@@]4(C)[C@H](c5ccoc5)C[C@H]5O[C@]543)[C@@]2(C)[C@@H](O)C[C@H]1O (stereo partly specified)	none (no result: NPSR antagonist)
CCCCC/C=C\C/C=C\C/C=C\C/C=C\CCCC(=O)N[C@H](C)CO	none (no result: NPSR antagonist)
CC1=C(O)C(=O)[C@H]2O[C@@H]2C1=O	none (no result: NPSR antagonist)
O=C1C(Cl)=C(Cl)C(=O)C(Cl)=C1Cl	ERK EGF block 10µM (no result: NPSR antagonist)
CN1C2CCC1/C(=C/c1ccccn1)C(=O)/C2=C\c1ccccn1	ERK EGF block 14µM
Cc1ccccc1-n1c(/C=C/c2ccccn2)nc2ccccc2c1=O	none
CCOc1cccc(=NC2CCCCC2)c2c(C)n(C)c(C)c12	NPSR antagonist 7.9µM
CCCCN1C(=O)/C(=C/C=C/c2ccco2)C(=O)NC1=S	none
CC[C@@H](CO)NC(=O)[C@H]1C=C2c3cccc4c3c(cn4C)C[C@H]2N(C)C1	NPSR antagonist inconclusive
CCN1C[C@]2(C)CC[C@H](O)[C@@]34C5C[C@@H]6[C@@H](OC)C[C@@](O)(C5[C@H]6O)[C@@H](CC23)[C@@H]14 (stereo partly specified)	none (no result: NPSR antagonist)
O=C1NC(=S)NC(=O)C1=Cc1cccc2cc3ccccc3cc12	ERK EGF block 28µM, NPSR antagonist inconclusive
Cc1ccsc1C(=O)C1CCCN(Cc2sc(N(C)C)nc2Cl)C1 (stereo unspecified)	ERK EGF block 20µM, NPSR antagonist inconclusive
N#CC(C#N)=NNc1ccc(OC(F)(F)F)cc1	none (no result: NPSR antagonist)
OCC[n+]1c2ccccc2nc2ccc(N3CCOCC3)cc21	ERK EGF block 14µM, NPSR antagonist inconclusive
CC1CC(C)C(=O)[C@H](C(O)CC2CC(=O)NC(=O)C2)C1 (stereo partly specified)	none (no result: NPSR antagonist)
COP(=S)(OC)Oc1ccc([N+](=O)[O-])cc1	none (no result: NPSR antagonist)
C[C@H](CCC(=O)O)[C@H]1CC[C@@H]2[C@H]3CC[C@H]4C[C@@H](O)CC[C@@]4(C)[C@H]3CC[C@]21C	none (no result: NPSR antagonist)
CN(C)c1ccc(C=C2C(=O)NC(=S)NC2=O)cc1[N+](=O)[O-]	none
CCOc1ccccc1N=C1SCCCN1C	none (no result: ERK EGF block)
CCCN(CCC)[C@@H]1CCc2c(OC)cccc2[C@@H]1C	none (no result: NPSR antagonist)
Fc1ccc(C(OCCN2CCCC2)c2ccc(F)cc2)cc1	none
COC(=O)[C@H]1C[C@@H]1[C@H](NP(=O)(c1ccccc1)c1ccccc1)c1ccccc1	none
CCC(=NCCO)c1c(O)n(C2CCCCC2)c(=O)[nH]c1=O	none (no result: ERK EGF block)
C[C@]12CC[C@H]3[C@@H](CCC4C[C@H](O)CC[C@@]43C)[C@@H]1CC[C@@H]2O (stereo partly specified)	none
CCCCC/C=C\C/C=C\C/C=C\CCCCC(=O)NCCc1ccc(O)c(O)c1	none (no result: NPSR antagonist)
CCN(CC)c1ncnc2c1ncn2[C@@H]1O[C@@H](COP(=O)(O)OP(=O)(O)C(Br)(Br)P(=O)(O)O)[C@H](O)[C@H]1O	none (no result: NPSR antagonist)
CCC(=O)c1cn(Cc2ccccc2)c2ccccc12	none
CCc1ccc(N2C(=O)NC(=O)/C(=C\C=C\c3ccco3)C2=O)cc1	ERK EGF block inconclusive, NPSR antagonist 10µM
c1ccc(CCCN2CCN(CCOC(c3ccccc3)c3ccccc3)CC2)cc1	NPSR antagonist 16µM
O=c1c(C=Nc2cccnc2Cl)c(O)n(CCCCl)c(=O)n1C1CCCCC1	NPSR antagonist 10µM
C[C@]12CCC(=O)C=C1CC[C@@H]1[C@@H]2CC[C@@]2(C)[C@H]1CC[C@]2(C)O	none
N=C(N)c1c(O)n(C2CCCCC2)c(=O)n(C2CCCCC2)c1=O	NPSR antagonist 10µM (no result: ERK EGF block)
CCNC(=O)[C@H]1O[C@@H](n2cnc3c(N)ncnc32)[C@H](O)[C@H]1O	none
O=C(c1cn(Cc2ccccc2)c2ccccc12)N1CCCCC1	none
COC(=O)[C@]1(C)C[C@H]1[C@H](NP(=O)(c1ccccc1)c1ccccc1)c1ccccc1	NPSR antagonist 13µM
CN1CCc2nc3sc(C#N)c(N)c3c(-c3cccs3)c2C1	NPSR antagonist 13µM (no result: ERK EGF block)
O=C(O)c1cccc2c1NC(c1cccc([N+](=O)[O-])c1)C1CC(Sc3ccccc3[N+](=O)[O-])C(Cl)C21 (stereo unspecified)	NPSR antagonist 10µM
CCCCCc1nc2c(c(=O)c3ccccc3n2C)c(=O)n1C1CCCCCC1	ERK EGF block inconclusive, NPSR antagonist 10µM
O=c1c(C=NCCN2CCNCC2)c(O)n(C2CCCCC2)c(=O)n1C1CCCCC1	none (no result: ERK EGF block)
O=C(O)c1ccc2c(c1)C1C(Cl)C(Sc3ccccc3[N+](=O)[O-])CC1C(c1cccc([N+](=O)[O-])c1)N2 (stereo unspecified)	none
C[C@]12CC(=CO)C(=O)C[C@@H]1CC[C@@H]1[C@@H]2CC[C@@]2(C)[C@H]1CC[C@]2(C)O	ERK EGF block inconclusive, NPSR antagonist 6.3µM
Cc1ccccc1N1C(=O)NC(=O)/C(=C\c2cc(Br)c(N3CCOCC3)o2)C1=O	NPSR antagonist 13µM
CCCCCc1nc2ccccc2c(=O)n1-c1ccccc1[N+](=O)[O-]	none
Cc1ccsc1C(=O)C1CCCN(Cc2cnc(N(C)C)s2)C1 (stereo unspecified)	none
CCOc1ccc(-n2nc3c(=S)[nH]nc(C)c3c2C)cc1	NPSR antagonist 6.3µM
C=C(C)CN1CC[C@@]23c4c5ccc(O)c4O[C@H]2c2[nH]c4ccccc4c2C[C@]3(O)[C@@H]1C5	none (no result: NPSR antagonist)
CCC(C)C(=O)OC1C(O)C2C(CN3CC(C)CCC3[C@]2(C)O)C2C[C@]34O[C@@]5(O)C(OC(=O)C(C)(O)CC)CCC3(C)C5C(OC(C)=O)C(OC(C)=O)C4[C@@]21O (stereo partly specified)	none (no result: NPSR antagonist)
C=C(C)CN1CC[C@]23c4c5ccc(O)c4O[C@H]2c2[nH]c4ccccc4c2C[C@@]3(O)C1C5	ERK EGF block 16µM
O=C(c1cn(Cc2ccccc2)c2ccccc12)C1CC1	NPSR antagonist 10µM
COC(=O)[C@@H]1[C@@H](C(=O)OC)C2(c3ccccc3-c3ccccc32)N(c2ccc(Cl)cc2)N1C#N	NPSR antagonist 6.3µM
C/C=C(\C)C(=O)OC1C(C)=C2C(C1OC(=O)CCCCC)C(C)(OC(C)=O)CC(OC(=O)CCC)C1(O)C2OC(=O)C1(C)O (stereo unspecified)	ERK EGF block inconclusive, NPSR antagonist 4µM
C=C(C)[C@H]1[C@H]2OC(=O)[C@@H]1[C@]1(O)C[C@H]3O[C@]34C(=O)O[C@H]2[C@@]14C	none (no result: NPSR antagonist)
COC(=O)C[C@]1(C(=O)OC)CN(C#N)N(c2ccc(Cl)cc2)C12c1ccccc1-c1ccccc12	none
CN1CCc2nc(N)c(C#N)c(-c3ccccc3)c2C1	none (no result: ERK EGF block)
CCCCC/C=C\C/C=C\CCCCCCCCCC(=O)NCCc1ccc(O)c(O)c1	none (no result: NPSR antagonist)
COC[C@H]1OC(=O)c2coc3c2[C@@]1(C)C1=C(C3=O)[C@H]2CCC(=O)[C@@]2(C)C[C@H]1OC(C)=O	none (no result: NPSR antagonist)
O=C(c1ccco1)c1cn(Cc2ccccc2Cl)c2ccccc12	NPSR antagonist 10µM (no result: ERK EGF block)
